Active and inactive are the calls of the source. Unless noted, how the calls were made is not given here.
How the values were obtained:
[1] = test system: Wnt5a (protein binding on small-molecule microarray); assay: Wnt5a binders on small-molecule microarray, primary screen, biophysical, 635/667 nm fluorescence (AID 1142); details: 635 nm fluorescence, higher = more signal;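 further: fluorescence read at 667 nm with signal to noise per printed feature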
[2] = cell viability in Huh7 cells, primary screen, cytotoxicity control for HCV replication inhibitor project, CellTiter-Glo luminescence, basal, 48 h (AID 1143); details: Huh7 HCV replicon, higher = more signal, called active from +8 up or from −8 down;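 further: Huh7 hepatoma cells carrying a hepatitis C replication reporter with no stimulus; test concentration not given here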
[3] = P. aeruginosa biofilm formation inhibitors, primary screen, PAO1 strain, BacTiter-Glo luminescence, LB-PBS (AID 1144); details: 12 h, higher = more signal
[4] = CREB reporter modulators without forskolin, primary screen, cell-based, PC12, CRE-LacZ reporter, unstimulated (AID 1145); details: no forskolin, luminescence, 4.5 h, higher = more signal, called active from +8 up or from −8 down
[5] = CREB reporter modulators under forskolin, primary screen, cell-based, PC12, CRE-LacZ reporter, forskolin-stimulated (AID 1146); details: luminescence, 4.5 h, higher = more signal, called active from +8 up or from −8 down;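 further: PC12 cells with 6xCRE LacZ reporter stimulated by forskolin 10 µM; beta-galactosidase reporter signal reflecting CREB driven transcription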
[6] = target: Streptavidin (Streptomyces avidinii) (UniProt P22629); assay: streptavidin binders on small-molecule microarray, primary screen, artefact control for SMM compound annotation, biophysical, 635/667 nm fluorescence (AID 1147); details: streptavidin binding, higher = more signal;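 further: signal reflects streptavidin binding to arrayed compounds as a control protein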
[7] = small-molecule binders of probe aInhba, primary screen, biochemical, small-molecule microarray, 635/667 nm fluorescence (AID 1148); details: higher = more signal;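 further: score merges 667nm spot fluorescence with signal-to-noise for antibody binding to printed compounds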
Torsin-1A (Homo sapiens) [8] = target: Torsin-1A (Homo sapiens) (UniProt O14656); assay: torsin A binders from cell lysate, primary screen, small-molecule microarray, wild-type, 635/667 nm (AID 1149); details: COS7 hTOR1A-WT lysate, 635 nm fluorescence, higher = more signal
Torsin-1A (Homo sapiens) [9] = target: Torsin-1A (Homo sapiens) (UniProt O14656); assay: small-molecule binders of mutant TOR1A in lysate, primary screen, cell lysate, small-molecule microarray, COS7 lysate, 635/667 nm fluorescence (AID 1150); details: COS7 hTOR1A mutant lysate, 635 nm fluorescence, higher = more signal;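 further: score pools 667 nm emission and signal to noise measuring lysate protein binding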
[10] = test system: Sonic hedgehog protein (Shh); assay: small-molecule binders of Shh protein, primary screen, biochemical, small-molecule microarray, 635/667 nm fluorescence (AID 1151); details: small-molecule microarray binding, 635 nm fluorescence; higher = more signal;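 further: Shh protein binding to compounds spotted on small-molecule microarray slides; score combines spot fluorescence intensity with signal-to-noise across triplicate slides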
[11] = E. coli DRC41 culture turbidity changes, primary screen, E. coli filamentation inducer project, strain DRC41, OD650, 48 h (AID 1152);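 further: E. coli MC1000 strain DRC41 lacking acrAB efflux pump and sulA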; details: E. coli DRC41 (acrAB sulA), higher = more signal, called active from +8 up or from −8 down
[12] = small-molecule binders of probe aLefty1, primary screen, biochemical, small-molecule microarray, 635/667 nm fluorescence (AID 1153); details: higher = more signal;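 further: score merges spot fluorescence with signal-to-noise ratio from the scanned slide images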
[13] = PSAC antagonists in infected red cells, primary screen, cell-based, P. falciparum Indochina, OD700, 1 h (AID 1154); details: P. falciparum Indochina infected RBC osmotic lysis, higher = more signal, called active from +8 up or from −8 down
[14] = PSAC antagonists in infected red cells, primary screen, cell-based, P. falciparum Indochina, OD700, 2 h (AID 1155);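 further: lysis reports solute entry through the parasite surface anion channel PSAC; channel blockers reduce lysis of infected cells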; details: P. falciparum Indochina infected erythrocytes, osmotic lysis OD700; higher = more signal, called active from +8 up or from −8 down
[15] = osmotic lysis modulators in infected erythrocytes, primary screen, PSAC antagonist project, cell-based, P. falciparum Indochina, OD700, 3 h (AID 1156); details: higher = more signal, called active from +8 up or from −8 down
[16] = PSAC antagonists in infected red cells, primary screen, cell-based, P. falciparum Indochina, OD700, 18 h (AID 1157); details: P. falciparum Indochina infected erythrocytes, osmotic lysis OD700, 18 h; higher = more signal, called active from +8 up or from −8 down
[17] = modulators of S6 phosphorylation in cells, primary screen, cell-based, A549, cytoblot, luminescence, serum-stimulated (AID 1158); details: A549 phospho-S6 cytoblot, 5 h, higher = more signal;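 further: serum-stimulated A549 lung adenocarcinoma cells; signal is phosphorylated S6 detected by cytoblot immunostaining with HRP secondary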
[18] = target: NADPH oxidase 2 (Homo sapiens) (UniProt P04839); assay: NOX2-dependent H2O2 signal modulators, primary screen, NOX inhibitor project, cell-based, HEK293-NOX2, PMA-stimulated, Amplex Red fluorescence (AID 1159); details: 45 min, higher = more signal, called active from +8 up or from −8 down; further: test concentration not given here
[19] = target: NADPH oxidase 4 (Homo sapiens) (UniProt Q9NPH5); assay: NOX4-dependent H2O2 signal modulators, primary screen, NOX inhibitor project, cell-based, HEK293-NOX4, tetracycline-induced, Amplex Red fluorescence (AID 1160); details: 45 min, higher = more signal, called active from +8 up or from −8 down
[20] = target: NADPH oxidase 5 (Homo sapiens) (UniProt Q96PH1); assay: NOX5-dependent H2O2 signal modulators, primary screen, NOX inhibitor project, cell-based, HEK293-NOX5, Amplex Red fluorescence (AID 1161); details: HEK293-NOX5, ionomycin, 45 min, higher = more signal
NADPH oxidase 5 (Homo sapiens), sequence (Q96PH1 whole entry, looked up): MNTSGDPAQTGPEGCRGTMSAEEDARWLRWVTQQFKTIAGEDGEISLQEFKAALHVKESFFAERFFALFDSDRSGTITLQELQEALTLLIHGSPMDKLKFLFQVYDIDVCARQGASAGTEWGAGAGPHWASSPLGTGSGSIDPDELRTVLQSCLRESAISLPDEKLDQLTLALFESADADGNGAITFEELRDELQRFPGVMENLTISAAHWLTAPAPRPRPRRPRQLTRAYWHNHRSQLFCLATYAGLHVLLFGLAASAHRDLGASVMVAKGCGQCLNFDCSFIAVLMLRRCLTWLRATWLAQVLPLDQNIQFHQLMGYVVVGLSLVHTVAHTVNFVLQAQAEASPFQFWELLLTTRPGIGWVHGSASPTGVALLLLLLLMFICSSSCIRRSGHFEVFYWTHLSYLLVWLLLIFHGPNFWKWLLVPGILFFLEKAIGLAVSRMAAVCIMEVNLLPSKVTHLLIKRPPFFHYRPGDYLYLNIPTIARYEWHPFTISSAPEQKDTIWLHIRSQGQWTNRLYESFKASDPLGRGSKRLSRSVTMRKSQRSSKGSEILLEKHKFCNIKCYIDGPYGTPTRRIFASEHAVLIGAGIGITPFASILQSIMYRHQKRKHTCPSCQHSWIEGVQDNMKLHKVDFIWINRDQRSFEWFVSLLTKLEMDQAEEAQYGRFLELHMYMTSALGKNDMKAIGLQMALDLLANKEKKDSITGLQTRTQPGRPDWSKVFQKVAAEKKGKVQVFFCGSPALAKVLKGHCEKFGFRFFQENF

Torsin-1A (Homo sapiens), sequence (O14656 whole entry, looked up): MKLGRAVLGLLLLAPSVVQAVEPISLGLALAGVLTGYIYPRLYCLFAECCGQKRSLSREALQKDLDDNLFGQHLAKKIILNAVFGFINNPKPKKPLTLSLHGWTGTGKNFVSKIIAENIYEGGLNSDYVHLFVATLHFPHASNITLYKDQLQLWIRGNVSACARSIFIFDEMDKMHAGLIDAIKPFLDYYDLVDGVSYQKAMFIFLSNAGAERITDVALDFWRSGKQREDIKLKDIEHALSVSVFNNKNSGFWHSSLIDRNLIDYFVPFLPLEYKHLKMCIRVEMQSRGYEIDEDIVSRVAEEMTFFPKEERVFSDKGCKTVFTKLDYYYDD
NADPH oxidase 4 (Homo sapiens), sequence (Q9NPH5 whole entry, looked up): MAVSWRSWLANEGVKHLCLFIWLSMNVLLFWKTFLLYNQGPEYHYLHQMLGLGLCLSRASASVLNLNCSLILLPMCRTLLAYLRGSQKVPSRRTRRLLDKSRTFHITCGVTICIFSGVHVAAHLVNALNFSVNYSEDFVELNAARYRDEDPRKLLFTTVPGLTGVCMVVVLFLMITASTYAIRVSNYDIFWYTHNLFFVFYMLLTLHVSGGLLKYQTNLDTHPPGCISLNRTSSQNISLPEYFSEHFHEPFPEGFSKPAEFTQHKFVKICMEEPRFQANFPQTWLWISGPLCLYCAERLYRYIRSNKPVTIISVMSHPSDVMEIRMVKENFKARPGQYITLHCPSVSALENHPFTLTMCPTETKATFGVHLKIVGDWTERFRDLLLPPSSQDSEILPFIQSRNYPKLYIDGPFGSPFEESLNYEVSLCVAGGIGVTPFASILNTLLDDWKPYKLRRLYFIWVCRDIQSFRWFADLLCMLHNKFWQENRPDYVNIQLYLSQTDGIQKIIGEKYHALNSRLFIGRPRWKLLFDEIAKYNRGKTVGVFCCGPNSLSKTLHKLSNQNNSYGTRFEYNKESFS
Streptavidin (Streptomyces avidinii), sequence (P22629 whole entry, looked up): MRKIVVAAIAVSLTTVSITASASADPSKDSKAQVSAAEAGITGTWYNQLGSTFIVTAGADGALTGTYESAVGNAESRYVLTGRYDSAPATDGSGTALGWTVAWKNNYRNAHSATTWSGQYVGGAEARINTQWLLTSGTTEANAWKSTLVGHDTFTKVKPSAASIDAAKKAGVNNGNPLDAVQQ
NADPH oxidase 2 (Homo sapiens), sequence (P04839 whole entry, looked up): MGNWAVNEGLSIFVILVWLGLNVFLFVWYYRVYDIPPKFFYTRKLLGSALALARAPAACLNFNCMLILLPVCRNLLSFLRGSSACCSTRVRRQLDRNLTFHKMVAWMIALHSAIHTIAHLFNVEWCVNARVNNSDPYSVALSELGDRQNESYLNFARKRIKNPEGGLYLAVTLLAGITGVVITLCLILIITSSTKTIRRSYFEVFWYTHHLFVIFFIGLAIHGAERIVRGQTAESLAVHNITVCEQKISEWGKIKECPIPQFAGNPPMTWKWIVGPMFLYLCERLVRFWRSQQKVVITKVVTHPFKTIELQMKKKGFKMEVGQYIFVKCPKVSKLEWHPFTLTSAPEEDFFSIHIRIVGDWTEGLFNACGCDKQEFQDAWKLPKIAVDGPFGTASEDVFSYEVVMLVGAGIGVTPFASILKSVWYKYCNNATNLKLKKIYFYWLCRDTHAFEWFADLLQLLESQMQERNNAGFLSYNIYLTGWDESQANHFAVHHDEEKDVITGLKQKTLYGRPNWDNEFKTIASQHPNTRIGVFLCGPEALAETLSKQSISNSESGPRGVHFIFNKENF

| Structure (SMILES) | composite z-score [1] | z-score [2] | z-score [3] | z-score [4] | z-score [5] | composite z-score [6] | composite z-score [7] | composite z-score (Torsin-1A (Homo sapiens) [8]) | composite z-score (Torsin-1A (Homo sapiens) [9]) | composite z-score [10] | z-score [11] | composite z-score [12] | z-score [13] | z-score [14] | z-score [15] | z-score [16] | z-score [17] | z-score [18] | z-score [19] | z-score [20] |
| --- | --- | --- | --- | --- | --- | --- | --- | --- | --- | --- | --- | --- | --- | --- | --- | --- | --- | --- | --- | --- |
| Cc1ccccc1C(O)C1C=CC2C(=O)N(c3ccccc3)C(=O)C2N1Nc1ccccc1 (stereo not given) | 0.719 | -0.383 (inactive) | -1.18 (inactive) | 0.0501 (inactive) | 0.0163 (inactive) | 1.65 | 0.182 | -0.241 | 0.191 | 0.442 | -0.29 (inactive) | 0.271 | 20.1 (active) | 3.73 (inactive) | 0.214 (inactive) | 1.59 (inactive) | -0.495 | -1.85 (inactive) | -2.96 (inactive) | -2.44 |
| O=C(NCC(O)CO)C1N=C(c2ccc(OCCCO)cc2)N(c2ccccc2)O1 (stereo not given) | 0.41 | -1.12 (inactive) | 2.56 (inactive) | 0.456 (inactive) | -0.442 (inactive) | -0.214 | -0.0468 | 0.975 | 0.682 | 1.27 | -0.0446 (inactive) | -0.316 | 13.5 (active) | 1.49 (inactive) | 0.257 (inactive) | 0.594 (inactive) | 0.0265 | -1.68 (inactive) | -1.05 (inactive) | -0.583 |
| C=C(COC)/C(=C/C[C@H](OC(C)=O)c1ccccc1OCCO)c1cc(C(=O)OC)ccc1OC | 0.0266 | -3.38 (inactive) | 0.0472 (inactive) | 14.7 (active) | 0.659 (inactive) | -0.432 | -0.0589 | -0.035 | 0.727 | 1.2 | 0.311 (inactive) | -0.145 | 8.11 (active) | 1.02 (inactive) | 0.454 (inactive) | -0.897 (inactive) | 1.52 | -0.688 (inactive) | 0.0021 (inactive) | -1.97 |
| C=CCN1C(=O)[C@@]2(O[C@@H](CCn3cc([C@H](O)c4ccccc4)nn3)[C@H]([Si](C)(C)c3ccc(OC)cc3)[C@H]2C)c2cc(N3C(=O)c4cccc5cccc3c45)ccc21 | -0.654 | -3.71 (inactive) | -0.119 (inactive) | 9.39 (active) | -0.592 (inactive) | -0.253 | -0.128 | -0.488 | -0.462 | -0.339 | -0.851 (inactive) | -0.101 | 4.77 (inactive) | 1.81 (inactive) | 0.519 (inactive) | 1.31 (inactive) | 0.075 | 0.962 (inactive) | 1.57 (inactive) | 2.52 |
| O=C1[C@@H]2[C@@H](CC(COc3ccccc3)=C([C@H](O)CCc3ccccc3)[C@@H]2CO)C(=O)N1Cc1ccccc1 | -0.0252 | -2.37 (inactive) | -0.423 (inactive) | 4.74 (inactive) | 0.831 (inactive) | 0.541 | -0.274 | -0.19 | 0.167 | 0.801 | 0.17 (inactive) | -0.0867 | 27.8 (active) | 21.8 (active) | -0.602 (inactive) | 2.05 (inactive) | 0.05 | -2.32 (inactive) | -0.526 (inactive) | -1.59 |
| CC1CC/C=C\[C@H]2OC34C=CCN(Cn5nnc6ccccc65)C(=O)[C@H]3N(CCCCCCO)C(=O)[C@@H]4C2C(=O)O1 (stereo not given in full) | -0.755 | 0.835 (inactive) | -1.18 (inactive) | -0.0859 (inactive) | 0.19 (inactive) | -0.399 | -0.12 | -1.51 | -1.11 | -0.415 | 0.699 (inactive) | 0.0999 | 0.59 (inactive) | -0.139 (inactive) | -0.248 (inactive) | 0.527 (inactive) | 1.2 | 1.02 (inactive) | 0.515 (inactive) | 2.37 |
| CN(C)C(=O)[C@]1(Cc2ccccc2)N=C(c2ccc(OCCCO)cc2)O[C@@H]1c1ccccc1CN=[N+]=[N-] | 0.552 | -3.95 (inactive) | -0.754 (inactive) | -0.655 (inactive) | 2.45 (inactive) | 1.34 | 0.136 | 1.12 | 0.737 | 0.0325 | 0.631 (inactive) | 0.313 | 27.3 (active) | 17.5 (active) | 1.11 (inactive) | 2.14 (inactive) | 0.0358 | -3.22 (inactive) | -0.846 (inactive) | -1.24 |
| COc1ccc([Si](C)(C)[C@H]2[C@H](CCO)O[C@@]3(C(=O)N(Cc4ccc(NC(=O)[C@H](C)O)cc4)c4ccccc43)[C@@H]2C)cc1 | 0.185 | -8.05 (active) | -0.159 (inactive) | 5 (inactive) | -1.71 (inactive) | 0.674 | -0.0405 | 0.189 | 0.753 | 0.785 | 0.0546 (inactive) | -0.0984 | 29.9 (active) | 25.8 (active) | 2.52 (inactive) | 2.46 (inactive) | 1.27 | 0.25 (inactive) | 1.39 (inactive) | -0.66 |
| COC(=O)[C@]1(Cc2ccccc2)N=C(c2ccc(OCCCO)cc2)O[C@@H]1c1ccccc1CN=[N+]=[N-] | 0.239 | -5.39 (inactive) | -1.19 (inactive) | 2.31 (inactive) | -1.5 (inactive) | -0.304 | 0.233 | -0.133 | 0.104 | 0.895 | -1.03 (inactive) | 0.25 | 27.2 (active) | 24.7 (active) | 0.765 (inactive) | 4.7 (inactive) | 0.614 | -4.51 (inactive) | -1.36 (inactive) | -2.36 |
| CCOc1cc(C(O)C2C=CC3C(=O)N(c4ccccc4)C(=O)C3N2Nc2ccccc2F)ccc1O (stereo not given) | 0.482 | 0.777 (inactive) | -0.545 (inactive) | 0.815 (inactive) | 0.63 (inactive) | 0.376 | 0.75 | -0.166 | 0.407 | -0.663 | -0.469 (inactive) | 0.875 | 6.56 (inactive) | 1.27 (inactive) | -0.0788 (inactive) | 0.926 (inactive) | -0.824 | -2.32 (inactive) | -4.37 (inactive) | -4.13 |
